# Data from PubChem BioAssay (Tox21).
# Several values for one entry are separate records, joined by “and”; a condition that tells them apart may be missing. Equal entries are not always repeated. Inconclusive results are not listed. A call without a number means that no potency is given here. Unmarked numbers belong to inactive results. Activity calls are given as the source filed them. Calls follow the shape of the dose curve; as a rule, active = well fitted curve in the direction sought with a large enough effect in the repeat runs; inconclusive = weak or mixed curves; inactive = no such curve, though single readings can be large; an effect the other way counts as inactive or inconclusive.
# Tests used:
# [1] = qHTS RealTime-Glo MT Cell Viability Assay in HepG2 cells - 8 hour (AID 1224873); also: nearly all actives have a fitted effect of over 55% in size
# In short: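 HepG2 cells mixed with RealTime-Glo MT reagents (NanoLuc plus cell-permeant prosubstrate) were seeded at 600 cells/well, incubated 5 h at 37 C/5% CO2, then pinned with compounds in DMSO; nonlytic luminescence tracked viability during 40 h treatment.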
# [2] = A CellTox Green Cytotoxicity Assay to monitor cytotoxicity in HepG2 cells - 16 hour (AID 1224876); also: nearly all actives have a fitted effect of over 45% in size
# In short: (§1)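 HepG2 cells, 600/well, preincubated 5 h with CellTox Green dye, then exposed to Tox21 compounds in DMSO at 37 C for up to 40 h. Dead-cell DNA fluorescence read at the indicated time point.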
# [3] = A CellTox Green Cytotoxicity Assay to monitor cytotoxicity in HepG2 cells - 40 hour (AID 1224879); also: nearly all actives have a fitted effect of over 40% in size
# In short: as §1
# [4] = qHTS RealTime-Glo MT Cell Viability Assay in HEK293 cells - 0 hour (AID 1224880); also: nearly all actives have a fitted effect of over 45% in size
# In short: (§2)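 600 cells/well were plated with the nonlytic NanoLuc/prosubstrate reagent, pre-incubated 5 h, then given 23 nL of compound in DMSO. Incubation at 37 C for 40 h, with luminescence from viable-cell-reduced substrate read repeatedly from 0 h.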
# [5] = qHTS RealTime-Glo MT Cell Viability Assay in HEK293 cells - 40 hour (AID 1224874); conditions: RealTime-Glo luminescence; max response: stronger effect = lower value; also: nearly all actives have a fitted effect of over 50% in size
# In short: as §2
# [6] = A CellTox Green Cytotoxicity Assay to monitor cytotoxicity in HepG2 cells - 24 hour (AID 1224878); also: nearly all actives have a fitted effect of over 45% in size
# In short: as §1
# [7] = A CellTox Green Cytotoxicity Assay to monitor cytotoxicity in HEK293 cells - 24 hour (AID 1224875); also: nearly all actives have a fitted effect of over 45% in size
# In short: (§3)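 HEK293 cells, 600/well, were preincubated 5 hours and then exposed to compounds at 37 C for up to 40 hours. A cell-impermeant cyanine dye staining dead-cell DNA was read by fluorescence at 0, 8, 16, 24, 32 and 40 h time points.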
# [8] = qHTS RealTime-Glo MT Cell Viability Assay in HepG2 cells - 32 hour (AID 1224877); also: nearly all actives have a fitted effect of over 55% in size
# In short: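 Luminescence read-out: viable HepG2 cells reduce a prosubstrate to a NanoLuc substrate, giving a signal proportional to live cell number. Reads taken at 0, 8, 16, 24, 32 and 40 h of compound exposure at 37 C.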
# [9] = A CellTox Green Cytotoxicity Assay to monitor cytotoxicity in HEK293 cells - 32 hour (AID 1224881); also: nearly all actives have a fitted effect of over 40% in size
# In short: as §3
# Potency is read from the fitted curve at half-maximal effect.
SMILES,Potency [1],Potency [2],Potency [3],Potency [4],Potency [5],Potency [6],Potency [7],Potency [8],Potency [9],max response [5] [%]
CC(C)OC(=O)c1cc(C(=O)OC(C)C)cc([N+](=O)[O-])c1,inactive,inactive,inactive,inactive,–,–,–,–,–,–
O=C(Nc1ccc(Cl)c(Cl)c1)c1cc(Cl)cc(Cl)c1O,inactive,inactive,8.71 µM (active),inactive,4.9 µM (active),9.77 µM (active),–,–,–,–
OCCN1CN(CCO)CN(CCO)C1,–,inactive,inactive,inactive,–,inactive,inactive,inactive,inactive,–
CSc1c(Cl)c(Cl)c(Cl)c(Cl)c1Cl,–,48.7 µM (active),–,inactive,–,–,–,inactive,–,-20.6
CCCSS/C(CCO)=C(\C)N(C=O)Cc1cnc(C)nc1N,inactive,–,26.8 µM (active),inactive,–,inactive,inactive,–,inactive,–
CCCCNc1c(C(=O)OCC)c(C)nc2c1cnn2CC,inactive,inactive,–,inactive,–,inactive,inactive,–,inactive,–
NC(=O)c1nc(-c2cccc(-c3cc(F)ccc3OCC(F)(F)C(F)(F)F)c2)n[nH]1,inactive,49 µM (active),43.6 µM (active),inactive,–,43.6 µM (active),inactive,inactive,–,–
Cc1nc(Nc2ncc(C(=O)Nc3c(C)cccc3Cl)s2)cc(N2CCN(CCO)CC2)n1,–,–,26.8 µM (active),26.8 µM (active),–,26.8 µM (active),inactive,–,inactive,–
Oc1cc2ccccc2cc1O,–,inactive,inactive,–,–,inactive,–,inactive,–,–
CC(=O)c1ccccc1N,inactive,inactive,inactive,inactive,–,inactive,inactive,inactive,inactive,–
Cc1ccc(N)cc1O,inactive,–,–,inactive,–,–,–,inactive,–,–
CCOB(OCC)OCC,inactive,–,–,–,–,–,inactive,inactive,inactive,–
CC(C)c1cccc(C(C)C)c1N1C(=O)c2ccc(O)cc2C1=O,43.6 µM (active),24.5 µM (active),24.5 µM (active),inactive,–,24.5 µM (active),–,43.6 µM (active),–,–
CC(C)N=C(N)/N=C(\N)Nc1ccc(Cl)cc1,inactive,–,26.8 µM (active),inactive,26.8 µM (active),26.8 µM (active),inactive,inactive,–,–
O=C(NO)c1ccccc1,inactive,–,–,inactive,–,–,–,inactive,–,–
O=C(c1ccccc1)c1cc(Cl)ccc1O,–,–,inactive,inactive,–,inactive,–,–,–,-24.1
CCCCCCCC/C=C\CCCCCCCC(=O)N(C)CC(=O)O,–,–,–,inactive,–,–,34.7 µM (active),inactive,34.7 µM (active),–
Oc1ccc(-c2ccc(O)cc2)cc1,inactive,inactive,inactive,inactive,–,inactive,inactive,inactive,inactive,–
CN1CCN(C2Cc3ccccc3Sc3ccc(Cl)cc32)CC1 (stereo unspecified),–,26.8 µM (active),23.9 µM (active),inactive,23.9 µM (active),23.9 µM (active),21.3 µM (active),23.9 µM (active),–,–
CCCCOc1ccc(C(=O)CCN2CCCCC2)cc1,–,19 µM (active),19 µM (active),inactive,13.4 µM (active),–,16.9 µM (active),10.7 µM (active),–,–
C[C@H]1O[C@@H](O[C@H]2[C@@H](O)C[C@H](O[C@H]3[C@@H](O)C[C@H](O[C@H]4CC[C@@]5(C)[C@H](CC[C@@H]6[C@@H]5C[C@@H](O)[C@]5(C)[C@@H](C7=CC(=O)OC7)CC[C@]65O)C4)O[C@@H]3C)O[C@@H]2C)C[C@H](O)[C@@H]1O,–,inactive,inactive,inactive,61.7 nM (active) and 54.3 nM (active),inactive,inactive,–,–,–
C[C@]12CC[C@H]3C(=CCc4cc(O)ccc43)[C@@H]1CCC2=O,–,inactive,–,inactive,43.6 µM (active),–,inactive,inactive,inactive,–
CCC(C)c1cc([N+](=O)[O-])cc([N+](=O)[O-])c1OC(=O)OC(C)C (stereo unspecified),43.6 µM (active),inactive,–,inactive,–,–,inactive,–,inactive,–
CCCCOCC,inactive,–,inactive,–,–,–,inactive,inactive,inactive,–
